Reference: paper PMC9838217, “Structure of SALL4 zinc finger domain reveals link between AT-rich DNA binding and Okihiro syndrome”
Where a chain is given by its changes, count along the chain named.

Assays:
Assay in all cases: HT-SELEX; high values mean tight binding
Settings in all cases: protein: recombinant; vector His6-GST; dsDNA, one strand shown
[1] = target: T1, SALL4 ZFC4 WT (HT-SELEX) (Mus musculus, UniProt Q8BX22 870-940)
T1 sequence: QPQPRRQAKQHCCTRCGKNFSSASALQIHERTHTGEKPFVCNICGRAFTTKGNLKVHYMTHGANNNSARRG
In short: (§1)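 Up to 6 cycles of selection were run in triplicate. In each, purified recombinant mouse SALL4 zinc finger cluster 4 (residues 870–940, 1 µg) was incubated with library DNA (1.5 µg first cycle, 200 ng later) in 100 µl of 10 mM Tris–HCl pH 7.5, 50 mM NaCl, poly(dI-dC), DTT for 10 min at room temperature, then complexes were captured on Ni2+ beads, washed and PCR-amplified; final pools were MiSeq-sequenced and scanned for 6-mers. Binding signal is each canonical k-mer's read fraction as fold change versus the initial random library.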

[2] = target: T2, SALL4 ZFC4 R900W (HT-SELEX) (Mus musculus, UniProt Q8BX22 870-940, R900W)
T2 sequence: T1 sequence with R31W
In short: as §1

[3] = target: T3, SALL4 ZFC4 G921D (HT-SELEX) (Mus musculus, UniProt Q8BX22 870-940, G921D)
T3 sequence: T1 sequence with G52D
In short: as §1

Row | Sequence | binding signal [1] [fold-change vs cycle 0] | binding signal [2] [fold-change vs cycle 0] | binding signal [3] [fold-change vs cycle 0]
1 | GAGGAA | 0.874 ± 0.0788 | 1.03 ± 0.0537 | 
2 | AAGGAT | 1.54 ± 0.0522 | 1.72 ± 0.118 | 
3 | AGTCCG | 0.333 ± 0.0345 | 0.404 ± 0.0391 | 0.533 ± 0.0458
4 | ATCCCG | 0.428 ± 0.0246 | 0.4832 ± 0.00274 | 0.574 ± 0.0423
5 | ATGAAA | 2.91 ± 0.152 | 1.98 ± 0.0876 | 1.79 ± 0.147
6 | CCAAAA | 0.9105 ± 0.0059 | 0.953 ± 0.0119 | 0.997 ± 0.0429
7 | CCCATC | 0.471 ± 0.0121 | 0.54 ± 0.0172 | 0.613 ± 0.034
8 | AATAAC | 2.58 ± 0.181 | 2.03 ± 0.114 | 1.79 ± 0.168
9 | CATGAC | 0.822 ± 0.0546 | 0.938 ± 0.0407 | 1 ± 0.0669
10 | AGTCAA | 1.21 ± 0.0262 | 1.409 ± 0.0091 | 1.34 ± 0.0532
11 | ACACCG | 0.325 ± 0.0278 | 0.384 ± 0.0241 | 0.5 ± 0.0673
12 | ACCATG | 0.8385 ± 0.0023 | 0.925 ± 0.0262 | 0.997 ± 0.0244
13 | ACACCA | 0.735 ± 0.0297 | 0.841 ± 0.0318 | 0.903 ± 0.0271
14 | AATTGG | 1.07 ± 0.0351 | 1.15 ± 0.0596 | 1.19 ± 0.036
15 | GAACTC | 0.875 ± 0.0352 | 1.03 ± 0.0309 | 1.04 ± 0.0772
16 | ACATAA | 2.21 ± 0.177 | 1.96 ± 0.0742 | 1.75 ± 0.158
17 | GGACAC | 0.362 ± 0.012 | 0.454 ± 0.013 | 0.559 ± 0.0612
18 | GCAACC | 0.327 ± 0.0217 | 0.365 ± 0.0107 | 0.503 ± 0.0559
19 | CTCGAC | 0.348 ± 0.0179 | 0.396 ± 0.0285 | 0.539 ± 0.0655
20 | GACGGA | 0.372 ± 0.0168 | 0.427 ± 0.0141 | 0.545 ± 0.0666
21 | GACCAA | 0.62 ± 0.021 | 0.733 ± 0.0369 | 0.845 ± 0.0391

Row | Sequence | binding signal [1] [fold-change vs cycle 0] | binding signal [2] [fold-change vs cycle 0] | binding signal [3] [fold-change vs cycle 0]
22 | CGACTA | 0.59 ± 0.0236 | 0.656 ± 0.0311 | 0.777 ± 0.0234
23 | TCCAGA | 0.807 ± 0.0459 | 0.894 ± 0.029 | 0.927 ± 0.0563
24 | CTAGGC | 0.314 ± 0.00866 | 0.38 ± 0.00705 | 0.509 ± 0.0429
25 | ACCTCC | 0.552 ± 0.031 | 0.625 ± 0.0479 | 0.721 ± 0.0399
26 | ATAAAT | 4.06 ± 0.373 | 2.56 ± 0.158 | 2.19 ± 0.239
27 | CTCGAG | 0.462 ± 0.0432 | 0.548 ± 0.0598 | 0.638 ± 0.046
28 | CCATAC | 0.84 ± 0.0342 | 0.88 ± 0.0149 | 0.931 ± 0.0299
29 | GGCTAA | 0.523 ± 0.0366 | 0.619 ± 0.0212 | 0.728 ± 0.0327
30 | CACGAG | 0.41 ± 0.0151 | 0.496 ± 0.0211 | 0.599 ± 0.0729
31 | GCATCA | 0.645 ± 0.017 | 0.724 ± 0.00868 | 0.83 ± 0.0436
32 | CATTGC | 0.645 ± 0.0305 | 0.712 ± 0.0136 | 0.825 ± 0.0379
33 | GATTAA | 2.07 ± 0.127 | 1.99 ± 0.123 | 1.77 ± 0.188
34 | ACGTGA | 0.774 ± 0.0226 | 0.876 ± 0.021 | 0.931 ± 0.0233
35 | CTAAAA | 1.62 ± 0.0677 | 1.63 ± 0.131 | 1.51 ± 0.106
36 | CAGGAA | 0.785 ± 0.0392 | 0.921 ± 0.0224 | 0.918 ± 0.0252
37 | ACAGTC | 0.718 ± 0.0285 | 0.8733 ± 0.00718 | 0.889 ± 0.0202
38 | ATGTGG | 0.714 ± 0.021 | 0.787 ± 0.0136 | 0.851 ± 0.0464
39 | CGAATC | 0.662 ± 0.00887 | 0.742 ± 0.0291 | 0.827 ± 0.0621
40 | ATTTCG | 1.02 ± 0.0756 | 0.985 ± 0.0219 | 1.06 ± 0.0262
41 | CTCATA | 1.52 ± 0.0984 | 1.48 ± 0.0543 | 1.41 ± 0.106
42 | CAGAAA | 1.12 ± 0.0595 | 1.18 ± 0.0406 | 1.15 ± 0.0688

Row | Sequence | binding signal [1] [fold-change vs cycle 0] | binding signal [2] [fold-change vs cycle 0] | binding signal [3] [fold-change vs cycle 0]
43 | GACAGA | 0.725 ± 0.0509 | 0.826 ± 0.0442 | 0.903 ± 0.00925
44 | CTTACA | 1.41 ± 0.0514 | 1.55 ± 0.0884 | 1.43 ± 0.0941
45 | TAGCCA | 0.536 ± 0.0328 | 0.614 ± 0.0132 | 0.733 ± 0.0537
46 | ATCTGC | 0.624 ± 0.0226 | 0.711 ± 0.0187 | 0.798 ± 0.0337
47 | AAAAAG | 1.57 ± 0.0619 | 1.68 ± 0.0943 | 1.52 ± 0.129
48 | GATCAC | 0.862 ± 0.0581 | 1.01 ± 0.0278 | 1.11 ± 0.0305
49 | AGTTAT | 2.81 ± 0.247 | 2.13 ± 0.15 | 1.89 ± 0.186
50 | AAAGAG | 1.26 ± 0.0407 | 1.46 ± 0.0773 | 1.33 ± 0.0951
51 | CAGTGC | 0.318 ± 0.0186 | 0.355 ± 0.00797 | 0.491 ± 0.0442
52 | AGTAGG | 0.864 ± 0.0537 | 0.972 ± 0.0557 | 0.989 ± 0.0263
53 | CCTTCC | 0.487 ± 0.0167 | 0.593 ± 0.0214 | 0.661 ± 0.0352
54 | AGACAA | 1.15 ± 0.0323 | 1.28 ± 0.0792 | 1.26 ± 0.0604
55 | GTGGAA | 0.745 ± 0.0414 | 0.83 ± 0.0233 | 0.871 ± 0.012
56 | ACCTCT | 0.859 ± 0.0231 | 0.978 ± 0.0308 | 1.02 ± 0.0211
57 | GCAACA | 0.54 ± 0.0464 | 0.629 ± 0.0238 | 0.72 ± 0.0281
58 | AGTTGG | 0.73 ± 0.0169 | 0.834 ± 0.0159 | 0.883 ± 0.0279
59 | AGCTTG | 0.638 ± 0.0175 | 0.764 ± 0.0176 | 0.841 ± 0.049
60 | TCCTCA | 0.899 ± 0.0263 | 1.04 ± 0.0214 | 1.06 ± 0.0234
61 | CCGGTA | 0.345 ± 0.0119 | 0.396 ± 0.0133 | 0.501 ± 0.0627
62 | AGGAAG | 0.939 ± 0.0254 | 1.172 ± 0.0114 | 1.11 ± 0.034
63 | CCCAAC | 0.395 ± 0.0223 | 0.437 ± 0.0176 | 0.544 ± 0.0399

Row | Sequence | binding signal [1] [fold-change vs cycle 0] | binding signal [2] [fold-change vs cycle 0] | binding signal [3] [fold-change vs cycle 0]
64 | AGGTTA | 1.49 ± 0.0813 | 1.57 ± 0.127 | 1.44 ± 0.162
65 | CATCAG | 0.861 ± 0.0198 | 0.967 ± 0.0193 | 0.996 ± 0.0231
66 | AATGTG | 1.15 ± 0.0171 | 1.23 ± 0.0476 | 1.25 ± 0.0281
67 | ATATGG | 1.44 ± 0.131 | 1.33 ± 0.0761 | 1.28 ± 0.0676
68 | ATACAC | 1.31 ± 0.0559 | 1.36 ± 0.0547 | 1.35 ± 0.0583
69 | GGGAAA | 0.693 ± 0.0334 | 0.767 ± 0.0294 | 0.812 ± 0.0285
70 | CATTAC | 1.43 ± 0.0799 | 1.52 ± 0.113 | 1.41 ± 0.113
71 | GGAAAA | 1.11 ± 0.0508 | 1.13 ± 0.0572 | 1.12 ± 0.0269
72 | CGTCTA | 0.63 ± 0.0233 | 0.702 ± 0.0194 | 0.79 ± 0.0202
73 | TGAGCA | 0.639 ± 0.0443 | 0.737 ± 0.0106 | 0.843 ± 0.0202
74 | ATGGTG | 0.792 ± 0.0243 | 0.882 ± 0.0384 | 0.941 ± 0.0443
75 | CTATCA | 1.36 ± 0.0524 | 1.47 ± 0.0491 | 1.41 ± 0.0867
76 | AGTCCA | 0.746 ± 0.0239 | 0.878 ± 0.0374 | 0.929 ± 0.0398
77 | ATTTGC | 0.914 ± 0.0535 | 0.9 ± 0.0391 | 0.981 ± 0.0312
78 | ACTTTA | 1.93 ± 0.117 | 1.99 ± 0.146 | 1.75 ± 0.227
79 | ACATAT | 2.28 ± 0.213 | 1.97 ± 0.122 | 1.75 ± 0.16
80 | ATATAC | 2.19 ± 0.164 | 1.98 ± 0.103 | 1.78 ± 0.131
81 | ATTATA | 4.99 ± 0.594 | 2.65 ± 0.265 | 2.25 ± 0.311
82 | GTACAC | 0.768 ± 0.0559 | 0.868 ± 0.0144 | 0.9395 ± 0.00736
83 | AGAAAC | 1.21 ± 0.0656 | 1.36 ± 0.0395 | 1.31 ± 0.0847
84 | ATCTCA | 1.42 ± 0.0416 | 1.5 ± 0.0539 | 1.43 ± 0.0584
